Experimental data published in PubChem BioAssay AID1159580 (chemical genetic matrix, 2015).
Among all 5,500 compounds or so, about 2,000 (36%) were called active. Not shown: some 18% with an inconclusive outcome. Cut-off read from the data, not from the text of the source: active = normalized growth mostly below about 0.91 (no sharp cut-off); inconclusive = no clear call, values can overlap the other calls; inactive = mostly above about 0.92. The list shows a part of the results.

Experiment: chemical genetic growth profiling, strain panel (AID 1159580);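 note: tested at 20 µM; growth read once vehicle control cultures reached saturation at 30 °C; 1 = growth at the plate median or of vehicle wells; lower values mean less growth of the strain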
Details: growth OD

Measured: normalized growth

O=C1C(O)=C(O)C(=O)C(O)=C1O
inactive: S. cerevisiae deletion strains, locus YJR075W, strain HOC1, active compounds read low 0.999 | S. cerevisiae deletion strains, locus YKL009W, strain mrt4, active compounds read low 0.983 | S. cerevisiae deletion strains, locus YKL068W, active compounds read low 0.979 | S. cerevisiae deletion strains, locus YKL085W, strain MDH1 (second series), active compounds read low 0.956 | S. cerevisiae deletion strains, locus YKL085W, strain MDH1, active compounds read low 0.956 | S. cerevisiae deletion strains, locus YKL160W, strain elf1, active compounds read low 1.03 | S. cerevisiae deletion strains, locus YKL190W, strain CNB1, active compounds read low 0.98 | S. cerevisiae deletion strains, locus YKR001C, strain vps1, active compounds read low 0.995 | S. cerevisiae deletion strains, locus YKR026C, strain gcn3, active compounds read low 1.02 | S. cerevisiae deletion strains, locus YKR091W, strain srl3, active compounds read low 0.999 | S. cerevisiae deletion strains, locus YLL001W, strain dnm1, active compounds read low 1.01 | S. cerevisiae deletion strains, locus YLL026W, active compounds read low 1.02 | S. cerevisiae deletion strains, locus YLL041C, strain sdh2, active compounds read low 1.01 | S. cerevisiae deletion strains, locus YLR027C, strain aat2, active compounds read low 1.02 | S. cerevisiae deletion strains, locus YLR039C, strain RIC1, active compounds read low 0.957 | S. cerevisiae deletion strains, locus YLR058C, strain SHM2, active compounds read low 0.98 | S. cerevisiae deletion strains, locus YLR102C, strain apc9, active compounds read low 0.989 | S. cerevisiae deletion strains, locus YLR113W, strain HOG1, active compounds read low 0.969 | S. cerevisiae deletion strains, locus YLR221C, strain rsa3, active compounds read low 1 | S. cerevisiae deletion strains, locus YLR258W, strain gsy2, active compounds read low 1.03 | S. cerevisiae deletion strains, locus YLR262C, strain YPT6 (second series), active compounds read low 0.995 | S. cerevisiae deletion strains, locus YLR262C, strain YPT6, active compounds read low 0.946 | S. cerevisiae deletion strains, locus YLR268W, strain sec22, active compounds read low 0.964 | S. cerevisiae deletion strains, locus YLR320W, strain mms22, active compounds read low 1.01 | S. cerevisiae deletion strains, locus YLR330W, strain CHS5, active compounds read low 1.01 | S. cerevisiae deletion strains, locus YLR342W, strain FKS1 (second series), active compounds read low 1.07 | S. cerevisiae deletion strains, locus YLR342W, strain FKS1, active compounds read low 1.01 | S. cerevisiae deletion strains, locus YLR357W, strain rsc2, active compounds read low 0.989 | S. cerevisiae deletion strains, locus YLR370C, strain arc18, active compounds read low 1.01 | S. cerevisiae deletion strains, locus YLR371W, strain rom2, active compounds read low 1 | S. cerevisiae deletion strains, locus YLR384C, strain iki3, active compounds read low 1.03 | S. cerevisiae deletion strains, locus YLR418C, strain cdc73, active compounds read low 0.944 | S. cerevisiae deletion strains, locus YML016C, strain PPZ1, active compounds read low 0.988 | S. cerevisiae deletion strains, locus YML032C, strain rad52, active compounds read low 1.01 | S. cerevisiae deletion strains, locus YML120C, strain ndi1, active compounds read low 1.01 | S. cerevisiae deletion strains, locus YML124C, strain tub3, active compounds read low 0.997 | S. cerevisiae deletion strains, locus YMR058W, strain fet3, active compounds read low 1.02 | S. cerevisiae deletion strains, locus YMR078C, strain ctf18, active compounds read low 0.995 | S. cerevisiae deletion strains, locus YMR125W, strain sto1, active compounds read low 1.02 | S. cerevisiae deletion strains, locus YMR129W, active compounds read low 1.01 | S. cerevisiae deletion strains, locus YMR205C, strain PFK2, active compounds read low 1 | S. cerevisiae deletion strains, locus YMR223W, strain ubp8, active compounds read low 1.03 | S. cerevisiae deletion strains, locus YMR231W, strain pep5, active compounds read low 1 | S. cerevisiae deletion strains, locus YMR263W, strain SAP30, active compounds read low 0.96 | S. cerevisiae deletion strains, locus YMR307W, strain GAS1, active compounds read low 1.03 | S. cerevisiae deletion strains, locus YNL067W, strain RPL9B, active compounds read low 0.969 | S. cerevisiae deletion strains, locus YNL071W, strain lat1, active compounds read low 1.02 | S. cerevisiae deletion strains, locus YNL128W, strain TEP1, active compounds read low 0.944 | S. cerevisiae deletion strains, locus YNL153C, strain GIM3, active compounds read low 0.956 | S. cerevisiae deletion strains, locus YNL183C, strain NPR1, active compounds read low 0.927 | S. cerevisiae deletion strains, locus YNL209W, strain ssb2, active compounds read low 1 | S. cerevisiae deletion strains, locus YNL233W, strain BNI4, active compounds read low 0.982 | S. cerevisiae deletion strains, locus YNL248C, strain rpa49, active compounds read low 1.05 | S. cerevisiae deletion strains, locus YNL250W, strain rad50, active compounds read low 0.966 | S. cerevisiae deletion strains, locus YNL271C, strain bni1, active compounds read low 0.998 | S. cerevisiae deletion strains, locus YNL298W, strain CLA4, active compounds read low 0.98 | S. cerevisiae deletion strains, locus YNL307C, strain MCK1, active compounds read low 1.02 | S. cerevisiae deletion strains, locus YNL322C, strain KRE1 (second series), active compounds read low 1.02 | S. cerevisiae deletion strains, locus YNL322C, strain KRE1, active compounds read low 0.98 | S. cerevisiae deletion strains, locus YNR049C, strain mso1, active compounds read low 1.01 | S. cerevisiae deletion strains, locus YNR052C, strain pop2, active compounds read low 1.02 | S. cerevisiae deletion strains, locus YOL006C, strain TOP1, active compounds read low 0.968 | S. cerevisiae deletion strains, locus YOL012C, strain htz1 0.781 | S. cerevisiae deletion strains, locus YOL147C, strain pex11, active compounds read low 0.993 | S. cerevisiae deletion strains, locus YOR001W, strain rrp6, active compounds read low 0.999 | S. cerevisiae deletion strains, locus YOR061W, strain CKA2, active compounds read low 0.961 | S. cerevisiae deletion strains, locus YOR069W, strain VPS5, active compounds read low 1 | S. cerevisiae deletion strains, locus YOR070C, strain gyp1, active compounds read low 1.01 | S. cerevisiae deletion strains, locus YOR080W, strain dia2, active compounds read low 1.02 | S. cerevisiae deletion strains, locus YOR083W, strain WHI5, active compounds read low 0.984 | S. cerevisiae deletion strains, locus YOR106W, strain vam3, active compounds read low 1.02 | S. cerevisiae deletion strains, locus YOR136W, strain idh2, active compounds read low 0.999 | S. cerevisiae deletion strains, locus YOR144C, strain elg1, active compounds read low 0.989 | S. cerevisiae deletion strains, locus YOR184W, strain ser1, active compounds read low 1.08 | S. cerevisiae deletion strains, locus YOR231W, strain MKK1, active compounds read low 0.987 | S. cerevisiae deletion strains, locus YOR265W, strain rbl2, active compounds read low 1.01 | S. cerevisiae deletion strains, locus YOR270C, strain vph1, active compounds read low 1.05 | S. cerevisiae deletion strains, locus YOR290C, strain snf2, active compounds read low 1.02 | S. cerevisiae deletion strains, locus YOR316C, strain cot1, active compounds read low 0.988 | S. cerevisiae deletion strains, locus YPL051W, strain arl3, active compounds read low 1.01 | S. cerevisiae deletion strains, locus YPL055C, strain LGE1, active compounds read low 0.898 | S. cerevisiae deletion strains, locus YPL078C, strain atp4, active compounds read low 1.03 | S. cerevisiae deletion strains, locus YPL106C, strain sse1, active compounds read low 1.03 | S. cerevisiae deletion strains, locus YPL240C, strain hsp82, active compounds read low 1.01 | S. cerevisiae deletion strains, locus YPL241C, strain CIN2, active compounds read low 0.991 | S. cerevisiae deletion strains, locus YPL256C, strain CLN2, active compounds read low 0.964 | S. cerevisiae deletion strains, locus YPR119W, strain clb2, active compounds read low 0.996 | S. cerevisiae deletion strains, locus YPR141C, strain kar3, active compounds read low 0.952 | S. cerevisiae deletion strains, locus YPR163C, strain tif3, active compounds read low 0.998 | S. cerevisiae deletion strains, locus YPR167C, strain met16, active compounds read low 0.99 | S. cerevisiae deletion strains, strain wtn01, active compounds read low 0.994 | S. cerevisiae strains, strain wild type, active compounds read low 0.989
